Shiga inhibitor = A qHTS for Small Molecule Inhibitors of Shiga Toxin | Vero cells, Shiga toxin protein synthesis inhibition reporter | inhibition, % at 38.7 µM | 290,000 tested, 9.2% active; in the data active means inhibition mostly above about 28%, no sharp cut-off; inactive means mostly below about 43%; further: 0% is about no effect
NS1 inh = qHTS Assay for Inhibitors of Influenza NS1 Protein Function | 270,000 tested, 0.4% active | Potency, µM (doses to about 46.1 µM), for inactives: top-dose activity, positive = more growth; calls by dose curve; further: potency means the concentration at half of the fitted maximal effect; actives are rising curves; nearly all actives have a fitted effect of over 50% in size
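Read-out: OD600 growth recovery of NS1-expressing budding yeast. Cells grown overnight at 30C in -URA glucose medium, washed, resuspended and diluted 1:100 in 2% galactose assay medium, pH 6.0. Same strain lacking NS1 served as positive control.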
Sm TGR inh = qHTS Assay for the Inhibitors of Schistosoma Mansoni Peroxiredoxins; Schistosoma mansoni thioredoxin glutathione reductase (TGR), Q962Y6; purified TGR, DTNB reduction, TNB absorbance 405 nm; Potency, µM (titrated, usually from 114 µM), without a hit: top-dose activity change, negative = inhibition, actives largely listed as inhibitors; 360,000 tested, 3% active; further: potency means the concentration at half of the fitted maximal effect; on the % scale 0 is the no-effect control and ±100 the full control effect; nearly all actives have a fitted effect of over 60% in size
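First, TGR (20 nM dispensed) and NADPH were mixed with compound. Second, a 15 min room-temperature incubation followed. Third, further NADPH and then DTNB were added to start the reaction. Finally, TNB absorbance was monitored kinetically.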
Cycloheximide cs = Cycloheximide Counterscreen for Small Molecule Inhibitors of Shiga Toxin; AID 2314, 2010; max response, %; 300,000 tested, 12% active; cell reporter, cycloheximide protein synthesis inhibition counterscreen; in the data active means max response mostly above about 13%, no sharp cut-off; inactive means mostly below about 14%; further: read at 38.3 µM for the half of the compounds with a filed dose; 0% is about no effect
Pf growth 48h = Primary qHTS for delayed death inhibitors of the malarial parasite plastid, 48 hour incubation; 310,000 tested, 5.9% active; P. falciparum luciferase growth in erythrocytes, 48 h; Potency, µM (top dose mostly 28.7 µM), for the others: at the highest dose activity change, negative = inhibition, usual class: inhibitors; further: potency means the concentration at half of the fitted maximal effect; on the % scale 0 is the no-effect control and ±100 the full control effect
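Parasite viability was followed by luminescence of a genomically integrated firefly luciferase. Cultures held 0.1% parasitemia at 2% hematocrit (final), incubated under 5% CO2 at 37 C.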
Pf growth 96h = Primary qHTS for delayed death inhibitors of the malarial parasite plastid, 96 hour incubation | Potency, µM (top dose mostly 28.7 µM), inactives show at the top dose activity change, negative = inhibition, most hits filed as inhibitors | 320,000 tested, 6.9% active | P. falciparum luciferase reporter growth, 96 h | AID 504834, 2011; further: potency means the concentration at half of the fitted maximal effect; on the % scale 0 is the no-effect control and ±100 the full control effect
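Erythrocytes infected with luciferase-expressing P. falciparum were dispensed at 2% hematocrit and 0.05% parasitemia (final), then incubated with compounds 96 hours at 37 C in 5% CO2. Luminescence after detection reagent addition reported growth.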
Active calls of the source: *; ? = inconclusive; . = not tested or not shown. Compounds with a hit are over-represented: about 21% of the library has one in this group of screens. Unless noted, the call rests on the fitted dose curve; in most records, active means well fitted curve in the direction sought with a large enough effect; inconclusive means small, poorly fitted or top-dose-only effect, or another doubt; inactive means no such curve, though single readings can be large; an effect the other way counts as inactive or inconclusive.

SMILES	Shiga inhibitor	NS1 inh	Sm TGR inh	Cycloheximide cs	Pf growth 48h	Pf growth 96h
COc1ccccc1/C=N/NC(=O)CN(C1=NS(=O)(=O)c2ccccc21)c1ccccc1	23	-16%	-2%	-4	1%	0.15µM*
Cc1nn(Cc2ccccc2Cl)c(C)c1C(=O)N(C)CC(=O)Nc1cccc(F)c1	.	.	-29%	.	13µM*	?
CC(=O)N(Cc1cc2cc(C)c(C)cc2n2nnnc12)CC1COCCO1 (centres undefined)	-17	-8%	5%	-2	33%	2.9µM*
Cc1ccc(C)c(OCCC(=O)OCC(=O)NC2CCCC2)c1	.	.	-4%	.	38%	-12%
CCOC(=O)c1cnc2ccc(OC)cc2c1NCCc1ccc(OC)c(OC)c1	-14	0%	2%	-3	2.6µM*	?
COCCSc1nnc(NC(=O)COc2ccc3c(c2)OCO3)s1	13	-34%	0%	-5	8%	39%
Cc1ccn2cc(C(=O)Nc3nnc(C)s3)nc2c1	35	-4%	1%	2	63%	4.1µM*
COc1cc(O)c(C(CCN2CCCC(C)C2)c2ccc(N(C)C)cc2)c(OC)c1 (centres undefined)	11	-10%	-21%	-2	0.74µM*	0.47µM*
CCCS(=O)(=O)N1CCN(Cc2ccc3c(c2)c2ccccc2n3CC)CC1	-12	-19%	-8%	-1	9.3µM*	35%
Fc1ccc(NC(=S)Nc2cccc(Cl)c2)cc1	17	-66%	?	8	20%	19%
COc1ccccc1NC(=O)Cn1c(=O)n(CCCCCC(=O)NCc2ccccc2)c(=O)c2sccc21	.	.	1%	.	.	.
CCN(C(=O)c1ccccc1F)c1nc(-c2ccc(OC)cc2)cs1	51*	16%	-20%	44*	4%	-23%
COc1cc(/C=C/[N+](=O)[O-])ccc1O	-27	-55%	35µM*	-8	?	?
CN(C(=O)c1ccc(NC(=O)Cc2cccc(NC(=O)C3CCCN(C(=O)C4CC4)C3)c2)cc1)C1CCCC1 (centres undefined)	.	.	6%	.	15µM*	?
O=C(CC1SC(N2CCCC2)=NC1=O)Nc1ccc(C(=O)N2CCN(c3cccc(Cl)c3)CC2)cc1 (centres undefined)	.	.	-21%	.	8.3µM*	?
COC(=O)c1cc(C(=O)c2ccc(Cl)cc2)n2c(=O)/c(=C\N(C)C)sc12	-18	.	0%	4	-27%	-10%
CC(C)(C)NC(=O)C1CCN(c2nc3ccccc3nc2C(F)(F)F)CC1	.	.	5%	.	.	.
Cc1cccc(-c2nc3scc(CCNS(=O)(=O)c4ccc(F)cc4C)n3n2)c1	.	.	-2%	.	.	.
COc1ccc(-n2ccn(CC(=O)NCc3ccc(C)cc3)c(=O)c2=O)cc1OC	.	.	-2%	.	.	.
COc1cccc(CNC(=O)C2CCN(C(=O)c3cnn(-c4ccccc4)c3-n3cccc3)CC2)c1	.	.	9%	.	.	.
O=C(CN1CCN(S(=O)(=O)c2ccccc2)CC1)N1CCc2ccccc21	.	.	-10%	.	?	12µM*
O=c1c2c3c(sc2nc2n1CCCC2)CCC3	-7	-41%	5%	3	6%	33%
CCCCC(CC)CNC(=O)c1ccc2c(=O)n(Cc3ccc(OC)cc3)c(=O)[nH]c2c1 (centres undefined)	.	.	4%	.	.	.
CCN(CC)CCCN(Cc1cc2cc3c(cc2[nH]c1=O)OCO3)C(=S)NCc1ccco1	10	3%	0%	-4	?	-16%
COc1cc(C(=O)NCCCOC(C)C)ccc1OC1CCN(C(C)=O)CC1	-4	6%	3%	2	7%	?
CCOC(=O)CNC(=O)CSc1nc2cccnc2n1C1CCCCC1	11	-8%	-24%	-4	-14%	9.3µM*
CCc1ccccc1NC(=O)c1cc(S(=O)(=O)N2CCCC2)c[nH]1	-6	2%	-4%	-3	-17%	?
O=C(CCN1CCN(c2ccccc2F)CC1)Nc1cccc(F)c1	1	0%	-1%	2	-13%	1%
CCCc1ccc(OCc2ccc(C(=O)N3CCN(c4ccccn4)CC3)o2)c(OC)c1	28	-144%	-16%	36*	13µM*	-1%
